The list is a sample of the results.
aSyn 5UTR act: Activators via SNCA 5'UTR binding, MLPCN | AID 1814 | actives 7.1% (n = 300,000) | alpha-synuclein 5'UTR reporter, activators screen | activity score, % (tested at 7.5 µM), hits read low; in the data active means activity score below about -60%
Each line names hits and unclear results; the compound was inactive in the other large screens.

O=C1c2ccccc2S(=O)(=O)N1CC1CC(c2ccccc2Cl)=NO1 (stereo unspecified)	aSyn 5UTR act -81
Cc1nc(C(=O)NNC(=O)c2c(-c3c(Cl)cccc3Cl)noc2C)cs1	none
CCCn1nc(NC(=O)COC)c2cc3cc(C)ccc3nc21	aSyn 5UTR act -96.3
Cc1cc(OCc2nc(-c3cccnc3)no2)c(C)cc1Br	aSyn 5UTR act -68
Cc1snc(SCC(=O)c2ccc(Cl)cc2)c1C#N	aSyn 5UTR act -140.3
CCOC(=O)c1sc(N2C(=O)C(O)=C(C(=O)c3ccco3)C2c2cccc(Cl)c2)nc1C (stereo unspecified)	aSyn 5UTR act -81
Cc1nc(C)c(-c2ccc(SCc3ccccc3F)nn2)s1	aSyn 5UTR act -150.7
COc1ccc2nc(Cl)c(/C=N/Nc3ccccn3)cc2c1	aSyn 5UTR act -88.2
Cc1cc(C(F)(F)F)c(C#N)c(SCC(=O)Nc2nc3cc(Br)ccc3s2)n1	aSyn 5UTR act -176
Cc1ccc(/C=N\Nc2nc3ccc(Cl)cc3[nH]2)o1	aSyn 5UTR act -192
Cc1ccc2c(c1)NC(=O)c1cccnc1N2	aSyn 5UTR act -140
CCOC(=O)c1cn(-c2c(Cl)cccc2Cl)c2cc(Cl)c([N+](=O)[O-])cc2c1=O	aSyn 5UTR act -89.6
COc1ccc(OC)c(C2CC(=O)N3CN(c4ccc(C)c(Cl)c4)CSC3=C2C#N)c1 (stereo unspecified)	aSyn 5UTR act -89.7
Cc1nc2ncccn2c1-c1csc(Nc2ccc(O)cc2)n1	aSyn 5UTR act -67
CN(Cc1ccccc1)C(=O)C(C(=O)c1ccc(F)cc1)n1cc(Cl)ccc1=O (stereo unspecified)	aSyn 5UTR act -67
Cc1[nH]c2ccccc2c1/C=C(\C#N)C(=O)NC1CC1	aSyn 5UTR act -80
CC1=NN(C(N)=S)C(=O)C1N=Nc1ccc(C)cc1C (stereo unspecified)	aSyn 5UTR act -102
CCOC(=O)C1CCN(c2ccc(-c3cccs3)nn2)CC1	aSyn 5UTR act -212
O=C1C(C=NCCCN2CCCC2=O)=C(O)c2ccccc21	aSyn 5UTR act -113.4
O=C(NC(Nc1ncc(S(=O)(=O)c2ccc([N+](=O)[O-])cc2)s1)(C(F)(F)F)C(F)(F)F)c1ccc(Cl)cc1	none
Brc1ccccc1-c1nnc(SCc2nc3ccccc3s2)o1	aSyn 5UTR act -244
COc1ccc2sc(NCc3ccccc3)nc2c1	aSyn 5UTR act -112.0
Cc1ccc(/C=N/N=C/c2ccc(C)cc2)cc1	aSyn 5UTR act -110
O=C(CNC(=O)c1ccccc1Cl)OCC(=O)N1CCc2ccccc21	aSyn 5UTR act -117.0
O=C(CSCc1ccccc1Cl)Nc1ccc2c(c1)OCCO2	aSyn 5UTR act -151.7
O=C(/C=C/c1cccc(F)c1)c1ccc(N2CCOCC2)cc1	aSyn 5UTR act -80.4
O=[N+]([O-])c1ccccc1-c1ccc(C(=S)N2CCCC2)o1	aSyn 5UTR act -132.0
COc1ccc(-c2cc3ccc(OCC(C)=O)cc3oc2=O)cc1OC	aSyn 5UTR act -125
COc1ccc(CN2CCn3ncc(C(=O)Nc4ccccc4)c3C2=O)cc1	aSyn 5UTR act -86
O=c1c2cc(N3CCOCC3)ccc2[nH]c(=S)n1Cc1ccc(Cl)cc1	aSyn 5UTR act -121
CC(=O)Nc1ccc(-c2csc(N/N=C(/C)c3ccccc3)n2)cc1	aSyn 5UTR act -101.8
COc1cc(/C=N/NS(=O)(=O)c2ccc(C)cc2)ccc1OCc1ccc(C(=O)O)cc1	none
Cn1c(NCc2cccs2)nc2ccccc21	aSyn 5UTR act -63
Nc1nc2ccc(OC(F)(F)F)cc2s1	aSyn 5UTR act -74
S=c1[nH]nc(COc2ccccc2)n1/N=C/C(Cl)=C/c1ccccc1	aSyn 5UTR act -129
Cc1nc(-c2ccc(NC(=O)C3CC3)cc2)cs1	aSyn 5UTR act -160
CCOC(=O)N/N=C/C=C/c1ccccc1[N+](=O)[O-]	aSyn 5UTR act -75
C=CC(=O)N=c1sc2ccccc2n1-c1ccccc1	none
COc1ccccc1CN=C1Nc2ccccc2CS1	aSyn 5UTR act -148.9
Cc1ccc(NNC(=S)Nc2ccc(C(C)C)cc2)c(C)c1	aSyn 5UTR act -145
Cc1ccc2c(COC(=O)c3ccccc3Cl)cc(=O)oc2c1	aSyn 5UTR act -136
C=C(C)CSc1nnc(-c2cccc(Cl)c2)n1N	aSyn 5UTR act -84.9
COc1ccccc1OC(=O)Nc1ccc(Cl)cc1	aSyn 5UTR act -83
CCOc1ccc(C(=O)NC(=S)Nc2cccc(S(=O)(=O)NC3=NCCC3)c2)cc1	none
O=C(Nc1ncc(Cc2ccccc2Cl)s1)C1CCCO1 (stereo unspecified)	aSyn 5UTR act -89
O=C(Nc1ccccn1)C(=O)Nc1ccccn1	aSyn 5UTR act -95
Cc1ccc(-n2nnc(-c3cc4ccccc4n3C)n2)cc1	aSyn 5UTR act -88
Nc1nc(Cl)nc2ccc(Br)cc12	aSyn 5UTR act -123
C(=C\c1ccco1)/c1nc2ccccc2[nH]1	aSyn 5UTR act -141
Cc1ccsc1/C=N/NC(=O)c1ccc([N+](=O)[O-])cc1	aSyn 5UTR act -88
COc1ccc2cc(-c3cc(C(=O)OCC(=O)Nc4c(C)n(C)n(-c5ccccc5)c4=O)c4ccccc4n3)ccc2c1	none
CSc1ccc(-c2nc(CN(C)C3CCOC3)c(C)o2)cc1 (stereo unspecified)	aSyn 5UTR act -80.6
CC(=O)N/C(N)=N/c1nc2cc(C)ccc2o1	aSyn 5UTR act -63
COCCCNC(=S)N/N=C/c1ccc(N(C)C)cc1	aSyn 5UTR act -112
Cc1ccc(OCc2cc(C(=O)N(C)CCc3ccccn3)no2)cc1C	aSyn 5UTR act -73.2
Cc1cccc(NC(=O)Nc2ccc3c(c2)CCC3)c1	aSyn 5UTR act -116
Cc1ccc(Cn2ccc(-c3cnc(-c4ccccc4)s3)n2)cc1	aSyn 5UTR act -128
C=CCN=C1NN=C(c2cc(C)n(CCOC)c2C)CS1	none
Cc1cc(C(=O)NCCC2=CCCCC2)c(C)o1	aSyn 5UTR act -123
Cc1ccc(N=Nc2c(N)n[nH]c2N)cc1	aSyn 5UTR act -93.1
COc1ccc(/C(N)=N/OC(=O)COc2ccccc2Cl)cc1	aSyn 5UTR act -141.5
CCOC(=O)C1(CCc2ccccc2)CCN(C(=O)CCn2cncn2)CC1	aSyn 5UTR act -99
COc1ccc(OCCCn2cc(/C=C3/C(=N)N4C=C(C)SC4=NC3=O)c3ccccc32)cc1	aSyn 5UTR act -70
CCOC(=O)c1c(NC2=NS(=O)(=O)c3ccccc32)sc2c1CCCCC2	aSyn 5UTR act -63
COc1cccc(C2=CC(c3ccc(N(C)C)cc3)n3nnnc3N2)c1 (stereo unspecified)	aSyn 5UTR act -75.9
CCOc1cc(/C=C/C(=O)c2ccc3c(c2)OCCO3)ccc1OCC(=O)N(C)C	aSyn 5UTR act -185
Cc1ccc(C)c(-c2nc3ccc(N)cc3[nH]2)c1	aSyn 5UTR act -64.2
Oc1c(C2=NCCNC(C(F)(F)F)=C2)ccc2ccccc12	aSyn 5UTR act -193
COc1ccc(C(CNC(=O)c2sccc2C)N2CCOCC2)cc1 (stereo unspecified)	aSyn 5UTR act -70
CCN(C(=O)COC(=O)/C=C/c1cnc2ccccc2n1)c1ccccc1	aSyn 5UTR act -65
O=C(NC(=S)Nc1ccc2oc(-c3cccnc3)nc2c1)c1cccc(Cl)c1	aSyn 5UTR act -115
CCCCOc1ccc(C(=O)N=c2sccn2C)cc1OC	aSyn 5UTR act -164
Cc1ccc2nc(NC(=O)c3ccco3)sc2c1	none
Cc1cc(C)n(-c2ccc(C(=O)Nc3nc4ccccc4s3)cc2)n1	aSyn 5UTR act -97
O=C(NCCc1ccccc1)c1cccnc1	aSyn 5UTR act -99.0
Cc1cccc(-c2nnc3n2N=C(c2ccccc2)CS3)c1	none
COc1ccc(/C=N/NC(=O)c2ccoc2C)cc1CN1CCN(c2ccc(F)cc2)CC1	aSyn 5UTR act -79
CC12COC3(C(=O)Nc4ccc5ccccc5c4)CC1CCC32C (stereo unspecified)	aSyn 5UTR act -144
O=C(Nc1ccc2c(c1)CCC2)c1cnccn1	aSyn 5UTR act -175

Screens: PubChem BioAssay, Broad Institute
